According to PubChem BioAssay (Tox21):
Inconclusive results are not listed. Active and inactive are the calls of the source. Unless noted, calls come from the whole dose curve; as a rule, active = well fitted curve in the direction sought with a large enough effect in the repeat runs; inconclusive = weak or mixed curves; inactive = no such curve, though single readings can be large; an effect the other way counts as inactive or inconclusive.

Legend:
[1] = qHTS assay for small molecules that induce genotoxicity in human embryonic kidney cells expressing luciferase-tagged ATAD5 (AID 651632); note: nearly all actives have a fitted effect of over 15% in size
Procedure, shortened: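 Quantitative HTS in HEK293T expressing luciferase-tagged ATAD5, whose levels rise upon DNA damage. Exposure ran 16 hr at 37C and 5% CO2, with luminescence read 30 min after Amplite addition at room temperature.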

[2] = qHTS assay for small molecule agonists of the p53 signaling pathway - cell viability (AID 651633; calls by dose curve;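 note: p53RE-bla HCT reporter cells with a stable beta-lactamase p53 reporter; series mostly up to about 83 µM; nearly all actives have a fitted effect of over 30% in size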)
Procedure, shortened: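 p53RE-bla cells were treated with compound for 16 hours at 37 C. Cytotoxicity was then measured as CellTiter-Glo luminescence after 30 min at room temperature.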

[3] = qHTS assay for small molecules that induce genotoxicity in human embryonic kidney cells expressing luciferase-tagged ATAD5 - cell viability (AID 651634; calls by dose curve; note: nearly all actives have a fitted effect of over 25% in size)
Procedure, shortened: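 After 15.5 hr incubation with compound at 37C, 5% CO2, HEK293T ATAD5-luciferase cells received CellTiter-Fluor reagent; fluorescence intensity was quantified following 30 min at 37C.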

[4] = qHTS assay for small molecule disruptors of the mitochondrial membrane potential - cell viability (AID 720634; calls by dose curve;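 note: human HepG2 liver cancer cells; series mostly up to about 83 µM; nearly all actives have a fitted effect of over 20% in size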)
Procedure, shortened: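 ATP-based luminescent viability readout (CellTiter-Glo, 30 min, room temperature) in HepG2 cells multiplexed with the m-MPI membrane potential dye; compound exposure lasted 1 hr at 37 C.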

[5] = qHTS assay to test for compound auto fluorescence at 590 nm (red) in HepG2 cells (AID 720674)
Procedure, shortened: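 Fluorescence at 590 nm emission following 540 nm excitation was recorded from HepG2 wells one hour after compound transfer, with DMSO-only wells as vehicle and Rose Bengal sodium equivalency as the scale.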

[6] = qHTS assay to test for compound auto fluorescence at 535 nm (green) in HepG2 cells (AID 720675)
[7] = qHTS assay to test for compound auto fluorescence at 460 nm (blue) in HEK293 cells (AID 720678)
Procedure, shortened: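 HEK293 cells (2,000 per well, medium with 10% dialyzed FBS) attached for 4-5 hr at 37C, then received compound and stood overnight at 37C, 5% CO2. Blue fluorescence was read at Ex/Em 405/460 nm and expressed relative to triamterene.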

[8] = qHTS assay to test for compound auto fluorescence at 590 nm (red) in HEK293 cells (AID 720679)
Procedure, shortened: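 HEK293 cells (2,000/well, medium with 10% dialyzed FBS) attached for 4-5 hr at 37C, received 23 nL compound and were incubated overnight at 37C, 5% CO2. Red fluorescence was then read at 540/590nm Ex/Em, referenced to Rose Bengal sodium.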

[9] = qHTS assay to test for compound auto fluorescence at 535 nm (green) in HEK293 cells (AID 720680)
[10] = qHTS assay to test for compound auto fluorescence at 460 nm (blue) in HEK293 cell free culture (AID 720681)
Procedure, shortened: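 Compounds were added to cell-free DMEM with 10% FBS and fluorescence read directly. The blue channel used 405 nm excitation and 460 nm emission, with triamterene as the reference fluorophore.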

[11] = qHTS assay to test for compound auto fluorescence at 535 nm (green) in HEK293 cell free culture (AID 720682)
Procedure, shortened: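 Green-label autofluorescence (485 nm excitation, 535 nm emission) measured on compound added to cell-free culture medium (DMEM, 10% FBS). Output is expressed relative to fluorescein.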

[12] = qHTS assay to test for compound auto fluorescence at 590 nm (red) in HEK293 cell free culture (AID 720683)
Procedure, shortened: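 Cell-free wells of DMEM with 10% FBS received compound, and intrinsic fluorescence was read at excitation/emission 540/590 nm. Values expressed as equivalence to Rose Bengal sodium.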

[13] = qHTS assay to test for compound auto fluorescence at 590 nm (red) in HepG2 cell free culture (AID 720684)
Procedure, shortened: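 Auto fluorescence equivalency versus Rose Bengal sodium, red channel Ex/Em 540/590 nm; compounds in cell-free MEM/10% FBS; DMSO vehicle control.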

[14] = qHTS assay to test for compound auto fluorescence at 460 nm (blue) in HepG2 cell free culture (AID 720685)
Procedure, shortened: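 Cell-free plates of MEM plus 10% FBS received 23 nL compound or DMSO vehicle; blue-channel (405/460 nm) intensity scored against triamterene as reference fluorophore.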

[15] = qHTS assay to test for compound auto fluorescence at 535 nm (green) in HepG2 cell free culture (AID 720686)
[16] = qHTS assay to test for compound auto fluorescence at 460 nm (blue) in HepG2 cells (AID 720687)
Procedure, shortened: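 HepG2 cells in MEM with 10% FBS, attached overnight at 37 C, were exposed to compound or DMSO for 1 hr at 37 C, 5% CO2. Blue fluorescence was read at 405/460 nm, with triamterene as reference fluorophore.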

[17] = target: Glucocorticoid receptor (Homo sapiens) (UniProt P04150); assay: qHTS assay to identify small molecule agonists of the glucocorticoid receptor (GR) signaling pathway (AID 720691; active = well fitted activation curve with a large enough effect in the signal ratio in the repeat runs, not every such curve was filed as active; the % refers to the signal ratio)
Procedure, shortened: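 Cells: GR-bla HeLa, endogenous GR with stably integrated GRE-beta-lactamase reporter. Treatment 18 h, 37 C, compounds delivered in DMSO. Detection via LiveBLAzer B/G FRET substrate, 2 h RT, fluorescence intensity.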

[18] = target: Glucocorticoid receptor (Homo sapiens) (UniProt P04150); assay: qHTS assay to identify small molecule antagonists of the glucocorticoid receptor (GR) signaling pathway (AID 720692; active = well fitted inhibition curve with a large enough effect in the signal ratio in the repeat runs, not every such curve was filed as active; the % refers to the signal ratio)
Procedure, shortened: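 Quantitative HTS in antagonist format: HeLa cells expressing endogenous GR and a stably integrated GRE-bla reporter, stimulated with 5 nM dexamethasone (final) alongside test compounds for 18 h.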

[19] = qHTS assay for small molecule disruptors of the mitochondrial membrane potential (AID 720635)
Procedure, shortened: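 HepG2 cells exposed to compound 1 hr at 37C, then Mito-MPS dye 30 min. Ratio read of aggregate (540/590 nm) versus monomer (490/535 nm) fluorescence.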
% is set by controls: 0 for no effect and ±100 for the full control effect.

Sequence of Glucocorticoid receptor (Homo sapiens) (P04150 whole entry, looked up): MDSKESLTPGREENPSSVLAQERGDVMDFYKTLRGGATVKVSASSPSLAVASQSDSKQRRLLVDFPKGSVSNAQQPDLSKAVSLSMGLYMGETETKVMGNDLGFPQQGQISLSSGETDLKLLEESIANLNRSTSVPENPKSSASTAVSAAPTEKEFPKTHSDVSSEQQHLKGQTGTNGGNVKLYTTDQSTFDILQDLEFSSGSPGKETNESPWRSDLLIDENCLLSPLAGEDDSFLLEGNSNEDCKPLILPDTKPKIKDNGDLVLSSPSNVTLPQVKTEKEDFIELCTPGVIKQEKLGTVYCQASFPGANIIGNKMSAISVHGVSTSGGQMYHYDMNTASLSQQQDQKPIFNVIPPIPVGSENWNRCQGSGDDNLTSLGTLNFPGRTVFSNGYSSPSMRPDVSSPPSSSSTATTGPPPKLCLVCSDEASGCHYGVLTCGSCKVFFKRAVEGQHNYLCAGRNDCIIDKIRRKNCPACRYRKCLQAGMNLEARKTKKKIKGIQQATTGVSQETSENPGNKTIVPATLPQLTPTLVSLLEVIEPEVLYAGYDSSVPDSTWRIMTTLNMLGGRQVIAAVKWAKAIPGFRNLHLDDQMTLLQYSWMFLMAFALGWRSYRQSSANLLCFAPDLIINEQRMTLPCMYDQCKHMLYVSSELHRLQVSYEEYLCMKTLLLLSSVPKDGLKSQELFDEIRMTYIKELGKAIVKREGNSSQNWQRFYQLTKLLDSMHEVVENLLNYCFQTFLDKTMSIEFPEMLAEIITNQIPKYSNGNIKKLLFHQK

c1ccc(OCc2ccc(CCCN3CCOCC3)cc2)cc1
inactive: Potency [1] | Potency [2] | Potency [3] | Potency [4] | outcome [5] | outcome [6] | Potency [7] | outcome [8] | outcome [9] | Potency [10] | outcome [11] | outcome [12] | outcome [13] | Potency [14] | outcome [15] | Potency [16] | Potency [17] | Potency [18]

N[C@H]1C(O)O[C@H](CO)[C@H](O)[C@@H]1O (stereo partly drawn)
inactive: Potency [1] | Potency [2] | Potency [3] | Potency [4] | outcome [5] | outcome [6] | Potency [7] | outcome [8] | Potency [10] | outcome [11] | outcome [12] | outcome [13] | Potency [14] | outcome [15] | Potency [16]

CN1CCC(=C2c3ccccc3C=Cc3ccccc32)CC1
inactive: Potency [1] | Potency [2] | Potency [3] | Potency [4] | outcome [5] | outcome [6] | Potency [7] | outcome [8] | outcome [9] | Potency [10] | outcome [11] | outcome [12] | outcome [13] | Potency [14] | outcome [15] | Potency [16] | Potency [17]

CCN(CC)C(C)CN1c2ccccc2Sc2ccccc21 (stereo not drawn)
inactive: Potency [1] | Potency [2] | Potency [3] | Potency [4] | Potency [19] | fluorescence, relative to Rose Bengal [5] 0.373% [at 18.6 µM] | fluorescence, % of fluorescein control [6] 0.0339% [at 18.6 µM] | fluorescence, % of triamterene [7] -0.0331% [at 18.6 µM] | fluorescence, % of fluorescein [9] -0.0513% [at 18.6 µM] | fluorescence, % of fluorescent control [10] -0.0592% [at 18.6 µM] | activity change [11] -0.135% [at 18.6 µM] | fluorescence, % of fluorescent control [12] -0.0816% [at 18.6 µM] | fluorescence, % of fluorescent control [14] 0.0011% [at 18.6 µM] | fluorescence, % of fluorescein control [15] -0.0641% [at 18.6 µM] | fluorescence, % of fluorescent control [16] -0.0255% [at 18.6 µM] | Potency [17]

CCOC(=O)C1=NN(c2ccccc2)C(=O)C1
inactive: Potency [1] | Potency [2] | Potency [3] | Potency [4] | outcome [5] | outcome [6] | Potency [7] | outcome [8] | outcome [9] | outcome [11] | outcome [12] | outcome [13] | Potency [14] | outcome [15] | Potency [17]

Cc1ccc(C(N)=O)cc1N
inactive: Potency [1] | Potency [2] | Potency [3] | Potency [4] | Potency [19] | outcome [5] | outcome [6] | Potency [7] | outcome [9] | Potency [10] | outcome [11] | outcome [12] | Potency [14] | outcome [15] | Potency [16] | Potency [17] | Potency [18]

CCCCOCCOCCOCCOCCO
inactive: Potency [1] | Potency [2] | Potency [3] | Potency [4] | Potency [19] | outcome [5] | outcome [6] | Potency [7] | outcome [9] | Potency [10] | outcome [12] | outcome [15] | Potency [16]

OCCC1CCCCN1 (stereo not drawn)
inactive: Potency [1] | Potency [2] | Potency [3] | Potency [4] | outcome [5] | outcome [6] | Potency [7] | outcome [9] | Potency [10] | outcome [11] | outcome [12] | outcome [13] | Potency [14] | outcome [15] | Potency [16] | Potency [17]

COC(Cc1ccccc1)OC
inactive: Potency [1] | Potency [2] | Potency [3] | Potency [4] | outcome [5] | outcome [6] | Potency [7] | outcome [8] | outcome [9] | Potency [10] | outcome [11] | outcome [12] | outcome [13] | Potency [14] | outcome [15] | Potency [16] | Potency [17]

CC(C)CCCCCCOC(=O)c1ccc(C(=O)OCCCCCCC(C)C)c(C(=O)OCCCCCCC(C)C)c1
inactive: Potency [1] | Potency [2] | Potency [3] | Potency [4] | Potency [19] | outcome [5] | outcome [6] | outcome [8] | outcome [9] | Potency [10] | outcome [11] | outcome [12] | outcome [13] | Potency [14] | outcome [15] | Potency [16]

NC1CCN(c2nc3c(cc2F)c(=O)c(C(=O)O)cn3-c2ccc(F)cc2F)C1 (stereo not drawn)
inactive: Potency [1] | Potency [2] | Potency [3] | Potency [4] | Potency [19] | outcome [5] | outcome [6] | outcome [9] | Potency [10] | outcome [11] | outcome [12] | outcome [13] | Potency [14] | outcome [15] | Potency [16] | Potency [17]

CN1CCC(OC(c2ccccc2)c2ccccc2)CC1
inactive: Potency [1] | Potency [2] | Potency [3] | Potency [4] | fluorescence, relative to Rose Bengal [5] -0.513% [at 18.6 µM] | fluorescence, % of fluorescein control [6] -0.0945% [at 18.6 µM] | fluorescence, % of triamterene [7] -0.105% [at 18.6 µM] | fluorescence, % of fluorescent control [8] 0.0005% [at 18.6 µM] | fluorescence, % of fluorescein [9] -0.132% [at 18.6 µM] | fluorescence, % of fluorescent control [10] -0.231% [at 18.6 µM] | activity change [11] -0.251% [at 18.6 µM] | fluorescence, % of fluorescent control [12] 0.167% [at 18.6 µM] | fluorescence, % of Rose Bengal [13] 0.0772% [at 18.6 µM] | fluorescence, % of fluorescent control [14] -0.163% [at 18.6 µM] | fluorescence, % of fluorescein control [15] -0.14% [at 18.6 µM] | fluorescence, % of fluorescent control [16] -0.0097% [at 18.6 µM] | Potency [17]
